The source made the active and inactive calls. How the source made its calls: active means hit-call score of the fitted dose curve at least 0.9, where 1 is the maximum; inactive means score below 0.9.
Key:
[1] = read-out: Interleukin-1 alpha (IL1a), IL1A (gene 3552); experiment: BSK_BF4T_IL1a: BioMAP Diversity Plus: BF4T Assay for Interleukin-1 alpha (IL1a) Biomarker Activity (AID 2284264); settings: primary human bronchial epithelial cells with fibroblasts
How it was run: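 Human bronchial epithelial cells co-cultured with dermal fibroblasts, dosed and read at 24 h. Secreted/surface IL-1α quantified by ELISA; gain-of-signal fitted relative to DMSO baseline. Parallel SRB total-protein staining tracked cytotoxicity.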

Decorin, DCN (gene 1634) = experiment: BSK_MyoF_Decorin: BioMAP Diversity Plus: MyoF Assay for Decorin Biomarker Activity (AID 2284265); settings: primary human lung fibroblasts
How it was run: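 ELISA readout of decorin, 24 h post-dosing; primary human lung fibroblast (MyoF) culture; gain-of-signal fit vs DMSO baseline.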

KRT18 (gene 3875) [2] = experiment: BSK_BF4T_Keratin818: BioMAP Diversity Plus: BF4T Assay for Keratin 818 Biomarker Activity (AID 2284266); settings: primary human bronchial epithelial cells with fibroblasts
How it was run: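 Co-culture of human bronchial epithelial cells and dermal fibroblasts, chemical exposure 24 h. Keratin 8/18 measured by ELISA; positive-direction fit vs DMSO. SRB total protein run in parallel cultures for cytotoxicity.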

[3] = BSK_MyoF_SRB: Viability Assessment in the BioMAP Diversity Plus: MyoF Assay (AID 2284267); settings: primary human lung fibroblasts;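 further: total protein by SRB absorbance in parallel cultures as cytotoxicity measure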
How it was run: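 Human lung fibroblasts dosed with chemical and assessed 24 h later for overt cytotoxicity in parallel cultures. Total protein quantified by sulforhodamine B staining (0.1% SRB after 10% TCA fixation), read at 560 nm, analysed in positive direction versus DMSO baseline.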

[4] = read-out: Matrix Metallopeptidase 1 (MMP1), MMP1 (gene 4312); experiment: BSK_MyoF_MMP1: BioMAP Diversity Plus: MyoF Assay for Matrix Metallopeptidase 1 (MMP1) Biomarker Activity (AID 2284268); settings: primary human lung fibroblasts
How it was run: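 Cells: human lung fibroblasts. Exposure: 24 h chemical dosing. Detection: ELISA for MMP1. Analysis: upward fitting against DMSO negative control.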

[5] = read-out: TIMP metallopeptidase inhibitor 1 (TIMP1), TIMP1 (gene 7076); experiment: BSK_MyoF_TIMP1: BioMAP Diversity Plus: MyoF Assay for TIMP metallopeptidase inhibitor 1 (TIMP1) Biomarker Activity (AID 2284269); settings: primary human lung fibroblasts
How it was run: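 Primary human lung fibroblasts, MyoF multiplex system; chemical exposure 24 h; TIMP-1 by ELISA; positive fitting direction vs DMSO control.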

[6] = read-out: Matrix Metallopeptidase 1 (MMP1), MMP1 (gene 4312); experiment: BSK_BF4T_MMP1: BioMAP Diversity Plus: BF4T Assay for Matrix Metallopeptidase 1 (MMP1) Biomarker Activity (AID 2284270); settings: primary human bronchial epithelial cells with fibroblasts
How it was run: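 Co-culture of human bronchial epithelial cells and dermal fibroblasts; MMP-1 levels measured by ELISA 24 hours after chemical dosing, relative to DMSO. Cytotoxicity checked in parallel cultures by SRB total-protein staining.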

[7] = read-out: Tissue plasminogen activator (tPA), PLAT (gene 5327); experiment: BSK_BF4T_tPA: BioMAP Diversity Plus: BF4T Assay for Tissue plasminogen activator (tPA) Biomarker Activity (AID 2284272); settings: primary human bronchial epithelial cells with fibroblasts
How it was run: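 tPA level quantified by ELISA at 24 h post-treatment in bronchial epithelial/dermal fibroblast co-cultures, gain of signal scored against DMSO baseline. Parallel cultures stained with 0.1% SRB (560 nm) to flag overt cytotoxicity.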

[8] = read-out: Plasminogen Activator Inhibitor-1 (PAI1), SERPINE1 (gene 5054); experiment: BSK_BF4T_PAI1: BioMAP Diversity Plus: BF4T Assay for Plasminogen Activator Inhibitor-1 (PAI1) Biomarker Activity (AID 2284273); settings: primary human bronchial epithelial cells with fibroblasts
How it was run: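 Co-culture of human bronchial epithelial cells and dermal fibroblasts exposed to compound for 24 h. PAI-1 measured by ELISA; activity fitted in positive direction versus DMSO. Parallel SRB staining assessed overt cytotoxicity.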

[9] = BSK_BF4T_SRB: Viability Assessment in the BioMAP Diversity Plus: BF4T Assay (AID 2284274); settings: primary human bronchial epithelial cells with fibroblasts
How it was run: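 Co-culture of human bronchial epithelial cells and dermal fibroblasts (BioMAP BF4T) exposed 24 h. Total protein by sulforhodamine B staining (0.1% SRB after 10% TCA fixation, 560 nm) in parallel cultures; fitted vs DMSO.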

[10] = read-out: Matrix Metallopeptidase 9 (MMP9), MMP9 (gene 4318); experiment: BSK_BF4T_MMP9: BioMAP Diversity Plus: BF4T Assay for Matrix Metallopeptidase 9 (MMP9) Biomarker Activity (AID 2284276); settings: primary human bronchial epithelial cells with fibroblasts
How it was run: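 Co-culture of human bronchial epithelial cells and dermal fibroblasts dosed for 24 h; MMP-9 quantified by ELISA and fitted upward versus DMSO. Cytotoxicity monitored in parallel cultures by SRB total-protein staining at the biomarker time point.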

[11] = read-out: Interleukin-8 (IL8), CXCL8 (gene 3576); experiment: BSK_IMphg_IL8: BioMAP Diversity Plus: IMphg Assay for Interleukin-8 (IL8) Biomarker Activity (AID 2284277); settings: primary human endothelial cells with macrophages
How it was run: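 Co-culture of human venular endothelial cells and macrophages exposed to chemicals for 24 h; IL-8 quantified by ELISA and compared against the DMSO baseline, with SRB total-protein staining in parallel cultures for cytotoxicity.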

[12] = read-out: Interferon-inducible T-cell alpha chemoattractant (ITAC), CXCL11 (gene 6373); experiment: BSK_BE3C_ITAC: BioMAP Diversity Plus: BE3C Assay for Interferon-inducible T-cell alpha chemoattractant (ITAC) Biomarker Activity (AID 2284279); settings: primary human bronchial epithelial cells
How it was run: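 Steps: dose human bronchial epithelial cells with chemical; incubate 24 h; measure I-TAC by ELISA; fit endpoint in positive direction against DMSO control. Cytotoxicity was checked in parallel cultures by SRB staining at harvest.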

[13] = read-out: Interleukin-8 (IL8), CXCL8 (gene 3576); experiment: BSK_BE3C_IL8: BioMAP Diversity Plus: BE3C Assay for Interleukin-8 (IL8) Biomarker Activity (AID 2284280); settings: primary human bronchial epithelial cells
How it was run: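 IL-8 signal gain, normalised to DMSO vehicle, was scored after a 24 h chemical exposure of primary human bronchial epithelial cells, with detection by ELISA.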

[14] = read-out: Epidermal growth factor receptor (EGFR), EGFR (gene 1956); experiment: BSK_BE3C_EGFR: BioMAP Diversity Plus: BE3C Assay for Epidermal growth factor receptor (EGFR) Biomarker Activity (AID 2284281); settings: primary human bronchial epithelial cells
How it was run: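 Compound is added to human bronchial epithelial cells, cells incubate 24 h, then EGFR is detected by ELISA. Values reflect positive-direction fitting relative to DMSO.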

KRT18 (gene 3875) [15] = experiment: BSK_BE3C_Keratin818: BioMAP Diversity Plus: BE3C Assay for Keratin 818 Biomarker Activity (AID 2284282); settings: primary human bronchial epithelial cells
How it was run: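 Human primary bronchial epithelial cells in the BE3C system were exposed to test chemical for 24 h, then Keratin 8/18 was quantified by ELISA. Activity was fitted in the positive direction against DMSO as negative control and baseline.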

[16] = read-out: Matrix Metallopeptidase 3 (MMP3), MMP3 (gene 4314); experiment: BSK_BF4T_MMP3: BioMAP Diversity Plus: BF4T Assay for Matrix Metallopeptidase 3 (MMP3) Biomarker Activity (AID 2284271); settings: primary human bronchial epithelial cells with fibroblasts
How it was run: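 Co-culture of human bronchial epithelial cells and dermal fibroblasts dosed 24 h; MMP-3 measured by ELISA, positive-direction fit versus DMSO. Cytotoxicity tracked by SRB total-protein staining (560 nm) in parallel cultures.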

[17] = read-out: urokinase Plasminogen Activator (uPA), PLAU (gene 5328); experiment: BSK_BF4T_uPA: BioMAP Diversity Plus: BF4T Assay for urokinase Plasminogen Activator (uPA) Biomarker Activity (AID 2284275); settings: primary human bronchial epithelial cells with fibroblasts
How it was run: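 Co-culture of human bronchial epithelial cells and dermal fibroblasts; uPA quantified by ELISA 24 hours after dosing, fitted relative to DMSO. Parallel SRB total-protein staining assessed overt cytotoxicity.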

[18] = read-out: Interleukin-8 (IL8), CXCL8 (gene 3576); experiment: BSK_BF4T_IL8: BioMAP Diversity Plus: BF4T Assay for Interleukin-8 (IL8) Biomarker Activity (AID 2284263); settings: primary human bronchial epithelial cells with fibroblasts
How it was run: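 Human bronchial epithelial cells with dermal fibroblasts co-culture; IL-8 measured by ELISA 24 hours after dosing, fitted vs DMSO. Cytotoxicity tracked in parallel cultures by SRB total-protein staining.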

[19] = read-out: Intercellular Adhesion Molecule 1 (ICAM1), ICAM1 (gene 3383); experiment: BSK_BE3C_ICAM1: BioMAP Diversity Plus: BE3C Assay for Intercellular Adhesion Molecule 1 (ICAM1) Biomarker Activity (AID 2284278); settings: primary human bronchial epithelial cells;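 further: cell-surface ICAM-1 protein level quantified by ELISA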
How it was run: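 Primary human bronchial epithelial cells were exposed to compound for 24 h, after which cell-surface ICAM-1 was quantified by ELISA. Activity was fitted in the gain-of-signal direction against DMSO as negative control and baseline.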

Measured: outcome

Cc1ccc(S(=O)(=O)OCC(F)(F)C(F)(F)C(F)(F)C(F)(F)C(F)(F)C(F)F)cc1
not listed: [16] | [17] | [18] | [19]
inactive: all other assays above

COC(=O)CCC(F)(F)C(F)(F)C(F)(F)C(F)(F)F
not listed: [7] | [9] | [13] | [17] | [18] | [19]
inactive: all other assays above

FC(F)(F)C(F)(F)C(F)(F)C(F)(F)C(F)(F)CCI
not listed: [13] | [14] | [16] | [18] | [19]
inactive: all other assays above

NC(=O)C(F)(F)C(F)(F)C(F)(F)C(F)(F)F
not listed: [7] | [9] | [14] | [19]
inactive: all other assays above

OCC(F)(F)C(F)(F)C(F)(F)C(F)(F)C(F)(F)C(F)F
not listed: [9] | [13] | [14] | [16] | [17] | [18] | [19]
inactive: all other assays above

FC(F)(F)C(F)(F)C(F)(F)N(C(F)(F)C(F)(F)C(F)(F)F)C(F)(F)C(F)(F)C(F)(F)F
not listed: [9] | [13] | [16] | [17] | [18]
inactive: all other assays above

Source: PubChem BioAssay (EPA / NIEHS)
